Out of some 5,500 compounds screened, about 2,000 (36%) were called active. Another 18% or so got no clear call; they are omitted. Cut-off read from the data, not from the text of the source: active = normalized growth mostly below about 0.91 (no sharp cut-off); inconclusive = no clear call, values can overlap the other calls; inactive = mostly above about 0.92. This is one part of the list.
Test: chemical genetic growth profiling, strain panel (AID 1159580);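 note: tested at 20 µM; growth read once vehicle control cultures reached saturation at 30 °C; 1 = growth at the plate median or of vehicle wells; lower values mean less growth of the strain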
Conditions: S. cerevisiae deletion strains, growth OD

Measured: normalized growth

C=Cc1c(C)c2[n-]c1=Cc1[n-]c(c(CC)c1C)C=c1[n-]c3c(c1C)C(=O)C(C(=O)[O-])C=3c1[n-]c(c(C)c1CCC(=O)[O-])C=2.[Cu] (configuration not stated)
inactive: locus YAL021C, strain ccr4, stronger effect = lower value 1.07 | locus YAL026C, strain drs2, stronger effect = lower value 1.02 | locus YBL061C, strain skt5, stronger effect = lower value 1.08 | locus YBR009C, strain hhf1, stronger effect = lower value 1.02 | locus YBR023C, strain chs3, stronger effect = lower value 1.07 | locus YBR171W, strain sec66, stronger effect = lower value 1.09 | locus YBR231C, strain swc5, stronger effect = lower value 1.08 | locus YBR279W, strain paf1, stronger effect = lower value 1.06 | locus YCL011C, strain gbp2, stronger effect = lower value 1.05 | locus YCL016C, strain dcc1, stronger effect = lower value 1.03 | locus YCL061C, strain MRC1, stronger effect = lower value 1.03 | locus YCL069W, strain vba3, stronger effect = lower value 1.07 | locus YDL005C, strain med2, stronger effect = lower value 1.08 | locus YDR159W, strain sac3, stronger effect = lower value 1.09 | locus YDR335W, strain msn5, stronger effect = lower value 1.02 | locus YDR392W, strain spt3, stronger effect = lower value 1.11 | locus YEL003W, strain gim4, stronger effect = lower value 1.03 | locus YEL037C, strain rad23, stronger effect = lower value 1.07 | locus YER015W, strain faa2, stronger effect = lower value 1.02 | locus YFR010W, strain ubp6, stronger effect = lower value 1.1 | locus YGL167C, strain pmr1, stronger effect = lower value 1.08 | locus YGL173C, strain kem1, stronger effect = lower value 1.02 | locus YGL240W, strain doc1, stronger effect = lower value 1.03 | locus YGL253W, strain hxk2, stronger effect = lower value 1.02 | locus YHR027C, strain rpn1, stronger effect = lower value 1.05 | locus YHR030C, strain SLT2, stronger effect = lower value 0.992 | locus YHR079C, strain IRE1, stronger effect = lower value 0.998 | locus YHR142W, strain chs7, stronger effect = lower value 1.08 | locus YJL092W, strain hpr5, stronger effect = lower value 1.07 | locus YJL095W, strain BCK1, stronger effect = lower value 0.957 | locus YJL164C, strain tpk1, stronger effect = lower value 1.05 | locus YJL166W, strain qcr8, stronger effect = lower value 1.01 | locus YJR066W, strain TOR1, stronger effect = lower value 0.957 | locus YKL160W, strain elf1, stronger effect = lower value 1.06 | locus YLL001W, strain dnm1, stronger effect = lower value 1.06 | locus YLR027C, strain aat2, stronger effect = lower value 1.07 | locus YLR113W, strain HOG1, stronger effect = lower value 0.999 | locus YLR221C, strain rsa3, stronger effect = lower value 1.01 | locus YLR258W, strain gsy2, stronger effect = lower value 1.07 | locus YLR262C, strain YPT6 (second series), stronger effect = lower value 1.09 | locus YLR320W, strain mms22, stronger effect = lower value 1.06 | locus YLR342W, strain FKS1, stronger effect = lower value 1.04 | locus YLR357W, strain rsc2, stronger effect = lower value 1.08 | locus YLR370C, strain arc18, stronger effect = lower value 1.04 | locus YLR384C, strain iki3, stronger effect = lower value 1.08 | locus YML120C, strain ndi1, stronger effect = lower value 1.03 | locus YMR058W, strain fet3, stronger effect = lower value 0.967 | locus YMR205C, strain PFK2, stronger effect = lower value 1.11 | locus YNL183C, strain NPR1, stronger effect = lower value 0.862 | locus YNL209W, strain ssb2, stronger effect = lower value 1.04 | locus YNL248C, strain rpa49, stronger effect = lower value 1.03 | locus YNL322C, strain KRE1 (second series), stronger effect = lower value 1.08 | locus YOR001W, strain rrp6, stronger effect = lower value 1.05 | locus YOR070C, strain gyp1, stronger effect = lower value 1.05 | locus YOR080W, strain dia2, stronger effect = lower value 1.06 | locus YOR083W, strain WHI5, stronger effect = lower value 0.992 | locus YOR106W, strain vam3, stronger effect = lower value 0.999 | locus YOR231W, strain MKK1, stronger effect = lower value 1.01 | locus YOR270C, strain vph1, stronger effect = lower value 1.15 | locus YOR290C, strain snf2, stronger effect = lower value 1.06 | locus YPL051W, strain arl3, stronger effect = lower value 1.07 | locus YPL078C, strain atp4, stronger effect = lower value 1.03 | locus YPL256C, strain CLN2, stronger effect = lower value 1.05
active: locus YAL030W, strain snc1, stronger effect = lower value 1.09 [resistant] | locus YCR088W, strain abp1, stronger effect = lower value 1.11 [resistant] | locus YDL040C, strain nat1, stronger effect = lower value 1.08 [resistant] | locus YDR001C, strain nth1, stronger effect = lower value 1.1 [resistant] | locus YDR069C, strain doa4, stronger effect = lower value 1.12 [resistant] | locus YDR137W, strain rgp1, stronger effect = lower value 1.16 [resistant] | locus YDR195W, strain ref2 1.28 [resistant] | locus YDR297W, strain sur2, stronger effect = lower value 1.08 [resistant] | locus YDR334W, strain swr1, stronger effect = lower value 1.11 [resistant] | locus YEL061C, strain CIN8 (second series), stronger effect = lower value 1.09 [resistant] | locus YER016W, strain bim1, stronger effect = lower value 1.09 [resistant] | locus YER111C, strain swi4, stronger effect = lower value 1.09 [resistant] | locus YER155C, strain BEM2 (second series), stronger effect = lower value 1.17 [resistant] | locus YGL227W, strain vid30, stronger effect = lower value 1.1 [resistant] | locus YHR013C, strain ard1, stronger effect = lower value 1.18 [resistant] | locus YJL095W, strain BCK1 (second series), stronger effect = lower value 1.09 [resistant] | locus YJL115W, strain asf1, stronger effect = lower value 1.11 [resistant] | locus YJL129C, strain trk1, stronger effect = lower value 1.15 [resistant] | locus YJL154C, strain vps35, stronger effect = lower value 1.09 [resistant] | locus YJL187C, strain SWE1, stronger effect = lower value 1.08 [resistant] | locus YKR026C, strain gcn3, stronger effect = lower value 1.1 [resistant] | locus YKR091W, strain srl3, stronger effect = lower value 1.08 [resistant] | locus YLL026W, stronger effect = lower value 1.08 [resistant] | locus YLL041C, strain sdh2, stronger effect = lower value 1.08 [resistant] | locus YMR125W, strain sto1, stronger effect = lower value 1.13 [resistant] | locus YMR129W, stronger effect = lower value 1.08 [resistant] | locus YMR231W, strain pep5, stronger effect = lower value 1.08 [resistant] | locus YNL071W, strain lat1, stronger effect = lower value 1.09 [resistant] | locus YNR049C, strain mso1, stronger effect = lower value 1.09 [resistant] | locus YOR265W, strain rbl2, stronger effect = lower value 1.09 [resistant] | locus YPL106C, strain sse1, stronger effect = lower value 1.16 [resistant] | locus YPL240C, strain hsp82, stronger effect = lower value 1.09 [resistant]

Cc1nc2sccn2c(=O)c1CCN1CCC(=C(c2ccccc2)c2ccc(F)cc2)CC1
inactive: locus YAL013W, strain DEP1, stronger effect = lower value 0.965 | locus YAL040C, strain CLN3, stronger effect = lower value 0.99 | locus YCL061C, strain MRC1 (second series), stronger effect = lower value 0.993 | locus YDR150W, strain NUM1, stronger effect = lower value 0.995 | locus YDR363W, strain ESC2, stronger effect = lower value 0.985 | locus YJR075W, strain HOC1, stronger effect = lower value 1.01 | locus YMR263W, strain SAP30, stronger effect = lower value 0.992 | locus YNL175C, strain NOP13, stronger effect = lower value 1.04 | locus YNL197C, strain WHI3, stronger effect = lower value 1.05 | locus YNL224C, strain SQS1, stronger effect = lower value 1.02 | locus YNL322C, strain KRE1, stronger effect = lower value 0.956 | locus YPL241C, strain CIN2, stronger effect = lower value 0.992
